The text below walks through data of PubChem BioAssay (NCATS).

The structures appear in SMILES notation. Several values for one entry are separate records, joined by “and”; a condition that tells them apart may be missing. Equal values may be shown once. Records with an inconclusive call do not appear. Activity calls are given as the source filed them. Unless noted, calls follow the shape of the dose curve; as a rule, active = well fitted curve in the direction sought with a large enough effect; inconclusive = small, poorly fitted or top-dose-only effect, or another doubt; inactive = no such curve, though single readings can be large; an effect the other way counts as inactive or inconclusive.

Test [1] has as its target T1, Hexokinase-4 (Homo sapiens) + Glucokinase regulatory protein (Homo sapiens) (UniProt P35557+Q14397). The experiment in a line: qHTS assay for inhibitors of recombinant human GCK-GKRP interaction: Diaphorase-coupled assay (AID 743205). A digest of the protocol: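 GST-GCK (10 nM) with FLAG-GKRP (10 nM), 5 mM glucose and 0.4 mM ATP in pH 7.6 Hepes; compounds preincubated 20 min with substrate. G6PDH/diaphorase coupling converts resazurin to resorufin, read kinetically (ex 525/em 590 nm) for 30 min.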
(In qHTS, concentration-response curves come from the screen itself.)

The target of test [2] is T1, Hexokinase-4 (Homo sapiens) + Glucokinase regulatory protein (Homo sapiens). Briefly: qHTS assay for inhibitors of recombinant human GCK-GKRP interaction: ADP-Glo assay (AID 743206).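 Also: plate controls were DMSO plus enzyme for no effect and no enzyme for full effect.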 A digest of the protocol: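 GST-GCK and FLAG-GKRP (15 nM each in the dispensed mix, with 2 uM S6P) react with 0.4 mM ATP and 5 mM glucose (final) in Hepes pH 7.6 for 60 min at room temperature. ADP is measured by ADP-Glo luminescence.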

The target is the same in test [3]. Briefly: qHTS assay for inhibitors of recombinant human GCK-GKRP interaction: HTRF assay (AID 743207).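 Also: 0% = DMSO with GCK present and -100% = DMSO wells lacking GCK.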 A digest of the protocol: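 GST-GCK and FLAG-GKRP (5 nM each) were combined with 2 uM S6P in pH 7.1 Hepes/MgCl2/KCl/DTT buffer, then compound and anti-FLAG XL665/anti-GST K antibodies were added. After 60 min at room temperature, HTRF 665/615 nm emission was read.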

Test [4] is described as follows: qHTS profiling of the MIPE4 collection as inhibitors of Plasmodium falciparum (3D7) proliferation (AID 743344; call rule not given here). To be noted: P. falciparum 3D7 in erythrocytes, SYBR Green DNA fluorescence, 72 h; at 28.5 µM (top of the series) unless noted. A digest of the protocol: (§1)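 Erythrocytes infected with P. falciparum (0.3% parasitemia, 2.5% hematocrit) incubated with compounds 72 h at 37 C, 5% CO2. Lysis with saponin/Triton buffer containing SYBR Green I, overnight at room temperature in the dark; DNA fluorescence (485/535 nm) normalised to 0.29 uM artemisinin and DMSO.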

A short description of test [5]: qHTS profiling of the MIPE4 collection as inhibitors of Plasmodium falciparum (DD2) proliferation (AID 743345; call rule not given here). The settings on record: P. falciparum Dd2 in erythrocytes, SYBR Green DNA, 72 h; at 28.5 µM (top of the series) unless noted. The essentials: as §1
Test [6] can be described thus: qHTS profiling of the MIPE4 collection as inhibitors of Plasmodium falciparum (DD2) proliferation (Rep 2) (AID 743346; call rule not given here). To be noted: P. falciparum Dd2 in erythrocytes, SYBR Green DNA, 72 h; at 28.5 µM (top of the series) unless noted. A digest of the protocol: as §1
Test [7] can be described thus: qHTS profiling of the MIPE4 collection as inhibitors of Plasmodium falciparum (HB3) proliferation (AID 743347; call rule not given here;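 also: plate controls were DMSO vehicle wells for no effect and artemisinin wells for full effect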). The settings on record: P. falciparum HB3 in erythrocytes, SYBR Green DNA, 72 h; at 28.5 µM (top of the series) unless noted. The essentials:
as §1

Test [8] can be described thus: High-throughput drug toxicity screening in the BPDCN cell line Gen2.2 (AID 1224824; call rule not given here;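 also: cells exposed to compounds for 48 h before reading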). The settings on record: Gen2.2 BPDCN cells; at 45.8 µM (top of the series) unless noted. The essentials: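 Gen2.2 cells (500/well) in phenol red-free RPMI with 10% FBS were exposed to compounds for 48 h at 37 °C, 5% CO2. Viability was read by CellTiter-Glo luminescence and normalized to DMSO (100%) and 9.2 uM bortezomib (0%).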

Test [9] is described as follows: High-throughput drug toxicity screening in the BPDCN cell line Cal-1 (AID 1224825; call rule not given here). The settings on record: Cal-1 BPDCN cell viability, qHTS; at 45.8 µM (top of the series) unless noted. A digest of the protocol: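 500 Cal-1 cells/well, RPMI + glutamine + 10% FBS (phenol red-free); cpd added by pin tool; 48 h, 37C, 5% CO2; CTG 15 min RT, lumi read. Normalised: DMSO 100%, bortezomib 9.2 uM 0%.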

Test [10] can be described thus: qHTS assay for measurement of the activity of small molecule inhibitors on Zika virus induced Caspase-3 activity in human iPSC derived neural progenitor cells (hNPCs) (AID 1224857). Also: nearly all actives have a fitted effect of over 65% in size. Also: potency is read from the fitted curve at half-maximal effect. The essentials: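 Quantitative HTS format: human iPSC neural progenitors, 1 h compound pretreatment, ZIKV 2 FFU/cell for 6 h at 37 C. Percent inhibition derived from luminescent caspase-3/7 signal between uninfected and infected controls.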

A short description of test [11]: qHTS assay for measurement of the activity of small molecule inhibitors on Zika virus induced Caspase-3 activity in human astrocytoma cells (AID 1224859).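 Also: plate controls were ZIKV-infected untreated cells for no effect and uninfected cells for full effect.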 The essentials:
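Readout is luminescence from Caspase-Glo 3/7 added after a 6 h ZIKV infection (2 FFU/cell) of compound-pretreated (1 h) SNB-19 cells; data expressed as % inhibition versus uninfected and infected wells.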

Test [12] is described as follows: qHTS Screen of the MIPE 4.0 Collection Against Ewings Sarcoma (RDES) (AID 1259252). Also: nearly all actives have a fitted effect of over 35% in size. Also: potency is read from the fitted curve at half-maximal effect. A digest of the protocol: (§2)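 CellTiter-Glo luminescence after 48 h compound exposure (titration) gave viability; percent activity used DMSO-treated cells as no inhibition and medium-only wells as full inhibition. Cells grown in RPMI/5% FBS, dosed 4 h post-seeding.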
Test [13] can be described thus: qHTS Screen of the MIPE 4.0 Collection Against Ewings Sarcoma (EW8) (AID 1259255).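 Also: 100% = DMSO-treated cells and 0% = medium-only wells without cells; nearly all actives have a fitted effect of over 35% in size.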 The essentials:
as §2

The nature of test [14]: qHTS Assay for Identifying Gametocytocidal Compounds (AID 743244). Also: potency is read from the fitted curve at half-maximal effect.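 As to max response: % is scaled to controls: 0 for no effect and ±100 for the full control effect; actives lower the fluorescent signal which means gametocytes are killed.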 The settings on record: P. falciparum 3D7 stage III-V gametocytes, alamarBlue, 72 h; max response: stronger effect = lower value. The essentials: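 A resazurin-based viability read-out was applied to mature P. falciparum gametocytes: 72 h compound treatment, then 24 h dye incubation, with falling fluorescence signalling gametocytocidal effect.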

The nature of test [15]: qHTS profiling for inhibitors of Plasmodium falciparum (3D7) proliferation (AID 743322; call rule not given here;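 also: infected erythrocytes exposed to compound for 72 h before lysis; 100% = DMSO vehicle wells and 0% = 0.29 µM artemisinin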). The settings on record: P. falciparum 3D7 proliferation; at 28.7 µM (top of the series) unless noted. The essentials:
as §1

Test [16] in a line: qHTS profiling for inhibitors of Plasmodium falciparum (DD2) proliferation (AID 743323; call rule not given here). The settings on record: lower = more inhibition; at 28.7 µM (top of the series) unless noted. A digest of the protocol: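 Parasite proliferation measured via DNA-dye fluorescence, as uninfected erythrocytes lack DNA. Cultures at 0.3% parasitemia and 2.5% hematocrit incubated 72 h with compound; signal scaled between vehicle and 0.29 uM artemisinin wells.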

T1 sequence (P35557 whole entry, looked up): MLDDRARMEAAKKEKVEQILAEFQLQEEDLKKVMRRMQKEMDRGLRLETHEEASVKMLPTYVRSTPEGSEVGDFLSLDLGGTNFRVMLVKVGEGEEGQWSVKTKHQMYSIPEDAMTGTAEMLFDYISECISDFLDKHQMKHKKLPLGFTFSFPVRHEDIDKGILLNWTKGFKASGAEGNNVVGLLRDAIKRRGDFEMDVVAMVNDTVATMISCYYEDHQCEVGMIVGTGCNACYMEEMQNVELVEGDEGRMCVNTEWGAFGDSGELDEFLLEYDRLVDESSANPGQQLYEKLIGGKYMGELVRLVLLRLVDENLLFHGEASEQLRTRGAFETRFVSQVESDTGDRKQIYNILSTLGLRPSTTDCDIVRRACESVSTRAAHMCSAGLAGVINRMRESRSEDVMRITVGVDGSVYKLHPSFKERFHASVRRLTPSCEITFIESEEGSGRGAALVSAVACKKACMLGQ
T1 sequence (Q14397 whole entry, looked up): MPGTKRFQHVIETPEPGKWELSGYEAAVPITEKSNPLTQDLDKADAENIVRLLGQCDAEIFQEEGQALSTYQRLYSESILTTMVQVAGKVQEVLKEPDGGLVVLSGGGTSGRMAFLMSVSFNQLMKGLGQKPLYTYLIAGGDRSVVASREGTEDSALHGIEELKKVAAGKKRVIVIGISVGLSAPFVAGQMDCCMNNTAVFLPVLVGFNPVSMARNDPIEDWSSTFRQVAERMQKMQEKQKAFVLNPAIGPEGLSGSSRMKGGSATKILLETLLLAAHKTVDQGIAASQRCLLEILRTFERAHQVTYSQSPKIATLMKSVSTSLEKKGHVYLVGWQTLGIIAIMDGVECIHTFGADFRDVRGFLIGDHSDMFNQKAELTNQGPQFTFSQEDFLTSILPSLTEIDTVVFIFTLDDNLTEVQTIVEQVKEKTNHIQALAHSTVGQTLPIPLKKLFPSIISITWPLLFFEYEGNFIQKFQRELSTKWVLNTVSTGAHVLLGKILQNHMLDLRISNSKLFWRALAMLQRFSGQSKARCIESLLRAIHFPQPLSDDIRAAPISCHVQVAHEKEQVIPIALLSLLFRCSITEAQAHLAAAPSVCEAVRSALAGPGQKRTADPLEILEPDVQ

Regarding `O=C1NC(=O)C(c2ccccc2[N+](=O)[O-])=C1Nc1ccc(O)c(Cl)c1`, the result in test [1], in [2] and in test [3] was inactive. The parasite growth, % of DMSO control in [4] was 68.6%. For the same molecule, in [5], the parasite growth remaining, % of DMSO control (lower = more inhibition) is 87.1%. Also, the parasite growth, % of control (lower = inhibition) in test [6] was found to be 106%. The molecule further showed a growth, % of control in [7] of 125%. The cell viability, % of control (lower = more cytotoxic) in test [8] stood at 124%. Further, the viability (% of control) in test [9] was found to be 36.6%. Besides, the Potency in test [10] and in test [12] was 20.9 µM (active) throughout. For the same molecule, in [11], the Potency entry is “inactive”.

For the molecule `COC(=O)N[C@H](C(=O)N[C@@H](Cc1ccccc1)[C@@H](O)CN(Cc1ccc(-c2ccccn2)cc1)NC(=O)[C@@H](NC(=O)OC)C(C)(C)C)C(C)(C)C`, the parasite growth, % of DMSO control in test [4] turned out to be 7.5%. Further, in [5], the parasite growth remaining, % of DMSO control (lower = more inhibition) was 18.2%. In addition, the parasite growth, % of control (lower = inhibition) in test [6] is 34.6%. This molecule also returned a growth, % of control in [7] of 9.81%. Moreover, in test [8], the cell viability, % of control (lower = more cytotoxic) turned out to be 159%. For the same molecule, the viability (% of control) in [9] worked out at 107%. The Potency result in test [10], in [11], in test [12] and in test [13] was “inactive” throughout.

For `Nc1cccc2c1CN(C1CCC(=O)NC1=O)C2=O` (stereo not given), the max response in test [14] was 12.8% (inactive) and 1.91% (inactive). For the same molecule, the remaining parasite growth % (stronger effect = lower value) in test [15] was 98.3% [at 57.5 µM] and 94.5% [at 57.5 µM]. In addition, the activity, percent of control in test [16] was 89.3% [at 57.5 µM] and 104% [at 57.5 µM]. In test [4], the parasite growth, % of DMSO control was 83.6% [at 57.5 µM]. Further, in test [5], the parasite growth remaining, % of DMSO control (lower = more inhibition) was found to be 107% [at 57.5 µM]. Moreover, the parasite growth, % of control (lower = inhibition) in [6] was found to be 127% [at 57.5 µM]. This molecule registered a growth, % of control in [7] of 108% [at 57.5 µM]. Further, the cell viability, % of control (lower = more cytotoxic) in test [8] amounted to 178% [at 92.2 µM]. The viability (% of control) in test [9] amounted to 101% [at 92.2 µM]. For the same molecule, the Potency result in [10], in test [11], in test [12] and in [13] was “inactive” in each case.

For the molecule `NC(=NCc1ccccc1)NC(=O)c1nc(Cl)c(N)nc1N`, the result in test [1], in test [2] and in test [3] was inactive. The Potency in test [14] was 23.5 µM (active); in test [12], 16.6 µM (active). In addition, the remaining parasite growth % (stronger effect = lower value) in test [15] is -0.258% [at 18.4 µM]. The activity, percent of control in test [16] came out at 10.1% [at 18.4 µM]. This molecule showed a parasite growth, % of DMSO control in test [4] of 103%. Also, in [5], the parasite growth remaining, % of DMSO control (lower = more inhibition) turned out to be 98.4%. For the same molecule, in test [6], the parasite growth, % of control (lower = inhibition) came out at 83.5%. The molecule also yielded a growth, % of control in [7] of 98.4%. In test [8], the cell viability, % of control (lower = more cytotoxic) stood at 130%. The viability (% of control) in [9] turned out to be 133%. Besides, the Potency entry in [10] and in test [11] was “inactive” in each case.
